Data reported in PubChem BioAssay AID588689 (Southern Research Specialized Biocontainment Screening …, 2011).
Out of some 340,000 compounds screened, about 1,000 (0.29%) were called active. Cut-off read from the data, not from the text of the source: inconclusive = inhibition above about 29% without an active follow-up result; inactive = below that. These entries were drawn from the full list. Potency and affinity values are given separately.

Target: Genome polyprotein (Dengue virus type 2 (strain 16681-PDK53)) (UniProt P29991)
Assay: Dengue-2 NS5 methyltransferase inhibitors, primary screen, biochemical, confirmation dose response (AID 588689)
Settings: Dengue-2 NS5 methyltransferase capping enzyme assay, at 25 µM, stronger effect = higher value
[1] = measured here: pilot screen replicate inhibition

Chain of Genome polyprotein (Dengue virus type 2 (strain 16681-PDK53)) (P29991 whole entry, looked up): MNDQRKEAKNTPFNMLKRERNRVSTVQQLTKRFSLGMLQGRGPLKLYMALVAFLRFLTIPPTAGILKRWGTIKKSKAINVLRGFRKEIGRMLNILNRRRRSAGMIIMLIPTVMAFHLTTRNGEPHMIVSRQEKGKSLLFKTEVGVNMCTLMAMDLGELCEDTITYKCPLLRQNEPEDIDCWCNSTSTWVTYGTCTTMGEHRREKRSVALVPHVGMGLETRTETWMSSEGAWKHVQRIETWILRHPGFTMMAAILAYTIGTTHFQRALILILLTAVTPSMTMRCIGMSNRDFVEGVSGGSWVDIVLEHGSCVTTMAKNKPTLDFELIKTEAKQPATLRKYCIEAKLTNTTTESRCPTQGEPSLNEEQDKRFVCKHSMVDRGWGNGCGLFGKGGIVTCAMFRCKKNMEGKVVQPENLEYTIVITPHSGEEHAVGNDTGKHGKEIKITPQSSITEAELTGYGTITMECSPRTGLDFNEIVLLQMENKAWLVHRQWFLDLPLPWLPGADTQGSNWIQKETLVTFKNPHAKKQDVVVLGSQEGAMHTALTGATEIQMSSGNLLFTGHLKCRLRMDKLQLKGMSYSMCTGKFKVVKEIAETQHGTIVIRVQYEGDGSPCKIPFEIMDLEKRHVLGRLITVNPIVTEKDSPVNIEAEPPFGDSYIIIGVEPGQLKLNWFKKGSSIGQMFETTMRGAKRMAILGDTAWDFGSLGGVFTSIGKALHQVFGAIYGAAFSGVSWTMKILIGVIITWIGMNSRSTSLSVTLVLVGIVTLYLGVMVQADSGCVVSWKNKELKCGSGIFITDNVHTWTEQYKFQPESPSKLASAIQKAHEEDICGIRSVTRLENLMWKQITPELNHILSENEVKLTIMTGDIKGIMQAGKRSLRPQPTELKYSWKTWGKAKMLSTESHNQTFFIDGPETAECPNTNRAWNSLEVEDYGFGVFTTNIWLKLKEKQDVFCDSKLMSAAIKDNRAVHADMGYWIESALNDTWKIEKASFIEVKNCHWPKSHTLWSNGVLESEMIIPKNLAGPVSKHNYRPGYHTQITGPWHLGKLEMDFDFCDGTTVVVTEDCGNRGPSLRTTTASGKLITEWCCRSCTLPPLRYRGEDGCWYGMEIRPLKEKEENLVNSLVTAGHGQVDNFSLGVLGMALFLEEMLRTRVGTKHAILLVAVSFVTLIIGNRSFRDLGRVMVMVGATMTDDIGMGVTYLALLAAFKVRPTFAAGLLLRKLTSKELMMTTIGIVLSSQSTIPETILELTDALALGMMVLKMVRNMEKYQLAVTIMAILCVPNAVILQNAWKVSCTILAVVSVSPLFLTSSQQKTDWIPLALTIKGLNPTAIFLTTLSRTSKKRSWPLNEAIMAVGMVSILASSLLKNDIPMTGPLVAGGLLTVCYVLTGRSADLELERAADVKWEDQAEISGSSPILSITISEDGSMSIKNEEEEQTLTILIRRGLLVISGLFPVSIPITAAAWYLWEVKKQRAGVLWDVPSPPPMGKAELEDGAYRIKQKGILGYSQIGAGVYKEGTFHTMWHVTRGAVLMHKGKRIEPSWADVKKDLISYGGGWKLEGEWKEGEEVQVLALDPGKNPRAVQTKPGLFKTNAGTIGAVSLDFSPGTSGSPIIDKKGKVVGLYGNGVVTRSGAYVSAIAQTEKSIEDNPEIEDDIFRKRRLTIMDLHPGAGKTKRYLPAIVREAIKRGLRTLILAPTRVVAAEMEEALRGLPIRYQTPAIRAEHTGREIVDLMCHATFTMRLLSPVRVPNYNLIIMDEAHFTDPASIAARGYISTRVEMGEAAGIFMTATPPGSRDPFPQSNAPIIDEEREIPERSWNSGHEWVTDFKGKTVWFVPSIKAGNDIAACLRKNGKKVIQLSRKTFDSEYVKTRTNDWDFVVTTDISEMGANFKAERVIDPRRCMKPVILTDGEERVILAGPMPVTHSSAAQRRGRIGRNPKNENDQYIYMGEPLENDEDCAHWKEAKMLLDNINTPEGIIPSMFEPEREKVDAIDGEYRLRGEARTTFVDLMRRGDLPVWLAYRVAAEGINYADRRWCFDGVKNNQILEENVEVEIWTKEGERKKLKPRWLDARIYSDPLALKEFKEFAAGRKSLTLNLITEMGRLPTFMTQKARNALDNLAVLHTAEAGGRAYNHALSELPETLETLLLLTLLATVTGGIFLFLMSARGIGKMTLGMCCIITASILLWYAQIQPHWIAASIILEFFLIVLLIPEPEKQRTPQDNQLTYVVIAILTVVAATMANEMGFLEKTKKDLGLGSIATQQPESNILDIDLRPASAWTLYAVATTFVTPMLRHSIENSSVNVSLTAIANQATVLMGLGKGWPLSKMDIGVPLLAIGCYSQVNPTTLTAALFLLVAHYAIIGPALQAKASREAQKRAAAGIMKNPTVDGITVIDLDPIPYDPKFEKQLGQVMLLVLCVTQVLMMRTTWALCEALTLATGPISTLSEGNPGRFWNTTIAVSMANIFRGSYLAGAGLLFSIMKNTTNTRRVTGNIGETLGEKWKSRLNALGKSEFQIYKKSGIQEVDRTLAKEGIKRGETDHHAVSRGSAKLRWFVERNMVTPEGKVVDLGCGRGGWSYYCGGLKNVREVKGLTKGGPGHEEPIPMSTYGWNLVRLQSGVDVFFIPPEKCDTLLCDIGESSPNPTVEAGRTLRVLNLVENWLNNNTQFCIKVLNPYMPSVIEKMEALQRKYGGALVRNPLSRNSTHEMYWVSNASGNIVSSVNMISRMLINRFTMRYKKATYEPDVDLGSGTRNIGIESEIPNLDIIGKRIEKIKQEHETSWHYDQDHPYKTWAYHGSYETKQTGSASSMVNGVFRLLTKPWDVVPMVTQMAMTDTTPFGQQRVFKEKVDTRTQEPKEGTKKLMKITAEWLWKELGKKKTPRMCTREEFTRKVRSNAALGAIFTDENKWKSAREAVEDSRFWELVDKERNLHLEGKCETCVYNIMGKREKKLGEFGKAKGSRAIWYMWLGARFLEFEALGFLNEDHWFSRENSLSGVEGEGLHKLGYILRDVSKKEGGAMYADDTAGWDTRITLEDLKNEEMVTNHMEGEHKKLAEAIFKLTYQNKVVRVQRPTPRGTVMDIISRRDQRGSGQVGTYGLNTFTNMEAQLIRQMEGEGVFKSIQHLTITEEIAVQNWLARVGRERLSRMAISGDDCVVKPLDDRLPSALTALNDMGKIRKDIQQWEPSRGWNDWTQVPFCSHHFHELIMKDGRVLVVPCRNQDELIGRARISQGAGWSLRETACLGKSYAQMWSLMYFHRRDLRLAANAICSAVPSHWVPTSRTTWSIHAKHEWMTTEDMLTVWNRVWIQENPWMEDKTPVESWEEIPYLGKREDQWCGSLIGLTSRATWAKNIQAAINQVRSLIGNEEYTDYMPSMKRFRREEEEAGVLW

| SMILES | inhibition | inhibition [1] |
| --- | --- | --- |
| COCc1cc(=O)n2[nH]c(C)cc2n1 | -5.47% (inactive) |  |
| CC1CCN(S(=O)(=O)c2ccc3[nH]c(=O)[nH]c3c2)CC1 | -10.8% (inactive) |  |
| COc1ccc(C(=O)/C=C/c2ccc(OCc3ccccc3)cc2)cc1CSCC(=O)O | 11.7% (inactive) |  |
| COc1ccc(C(=O)/C=C/c2ccsc2)cc1CSCC(=O)O | 6.74% (inactive) |  |
| COc1ccc(CCC(=O)OCC(=O)c2ccc[nH]2)cc1OC | 1.46% (inactive) |  |
| CSc1nccn1CC(=O)Nc1ccc(F)cc1 | -6.45% (inactive) |  |
| CCc1ccccc1NC(=O)NC1CC2CCC(C1)N2Cc1ccco1 (stereo not given) | -3.12% (inactive) |  |
| CCCC(N)CCCCCC(=O)O (stereo not given) | -9.35% (inactive) |  |
| CCCCCCC(=O)O | -2.09% (inactive) |  |
| CCNc1nc(NCC)n2c(SCC(=O)NC34CC5CC(CC(C5)C3)C4)nnc2n1 | -8.01% (inactive) |  |
| CCCCn1c(N)c(-c2nc3ccccc3s2)c2c([N+](=O)[O-])nn(CC)c(=O)c21 | -3.23% (inactive) |  |
| CCCCCn1c(N)c(-c2nc3ccccc3s2)c2c([N+](=O)[O-])nn(CC)c(=O)c21 | -4.79% (inactive) |  |
| O=[N+]([O-])c1ccc(CC(Cl)c2ccccn2)cc1 (stereo not given) | 0.78% (inactive) |  |
| CCCn1nc([N+](=O)[O-])c(C(C#N)c2nc3ccccc3s2)c(Cl)c1=O (stereo not given) | 27.6% (inactive) |  |
| Cn1c(C(C#N)C(=O)c2sc3ccccc3c2Cl)nc2ccccc21 (stereo not given) | -3.45% (inactive) |  |
| Cc1nc([N+](=O)[O-])c(Sc2nc3ccccc3n2C)n1Cc1ccccc1 | 11.5% (inactive) |  |
| N#CC(c1ccccn1)c1ncc(C(F)(F)F)cc1Cl (stereo not given) | -2.95% (inactive) |  |
| CCCCn1c(N)c(-c2nc3ccccc3o2)c2c([N+](=O)[O-])nn(CC)c(=O)c21 | -0.74% (inactive) |  |
| COc1ccc(/C=C(\C#N)C(=O)OCC(=O)N2CC(C)OC(C)C2)cc1 (stereo not given) | -2.3% (inactive) |  |
| O=C(CCCOc1ccc(Cl)cc1Cl)N/N=C/c1ccccc1 | -4.44% (inactive) |  |
| CCCCCCCC(=O)N1c2ccccc2NC(=O)C1CC(=O)Nc1ccc(C(=O)O)cc1 (stereo not given) | 8.1% (inactive) |  |
| Cc1ccccc1NS(=O)(=O)c1ccc(C(=O)N2CCCC(C(F)(F)F)C2)cc1 (stereo not given) | 0.73% (inactive) |  |

| SMILES | inhibition | inhibition [1] |
| --- | --- | --- |
| COc1cc(OC)cc(C(=O)NC2CCSC2=O)c1 (stereo not given) | 2.06% (inactive) | -3.04% |
| CCc1c(C)c2nncn2[nH]c1=O | -3.9% (inactive) |  |
| CCOc1ccc(NC(=O)CN(C)C(=O)C2CC(=O)N(c3ccc4c(c3)OCCO4)C2)cc1OCC (stereo not given) | 5.04% (inactive) |  |
| CC(C)Cn1c(SCC(=O)N2CC(=O)Nc3ccccc32)nc2ccccc21 | -0.64% (inactive) |  |
| CC(=O)OCC1CCCC2=C(C)C(=O)CCC21COC(C)=O (stereo not given) | 3.29% (inactive) |  |
| Cc1ccccc1NC(=O)NC1(C(=O)N2CCOCC2)CCCCC1 | -3.7% (inactive) |  |
| COc1ccc(CCn2c(=O)c3cccnc3n(Cc3ccc([N+](=O)[O-])cc3)c2=O)cc1OC | -7.08% (inactive) |  |
| CCS(=O)(=O)c1ccc(O)c(NC(=O)CCCC(=O)O)c1 | 12.2% (inactive) |  |
| CCCCCC(=O)Nc1cc(S(=O)(=O)N2CCCCC2)ccc1N1CCCCC1 | -6.48% (inactive) |  |
| Cc1ccc(N2CC(C(=O)OCc3nc(N)nc(Nc4ccccc4C)n3)CC2=O)cc1 (stereo not given) | 2.96% (inactive) |  |
| CCCCC/C=C/C1=CC(=O)C[C@H](c2ccc(OC)cc2)C1 | -0.8% (inactive) |  |
| CC(C)C(NC(=O)C1CCC(C(C)(C)C)CC1)C(=O)NCCc1ccc(S(N)(=O)=O)cc1 (stereo not given) | 9.25% (inactive) |  |
| O=C(/C=C/c1cccc([N+](=O)[O-])c1)NCCN1C(=O)S/C(=C\c2ccc(F)cc2)C1=O | 5.26% (inactive) |  |
| O=C(O)c1cccc(CN2C(=O)S/C(=C/c3ccccc3[N+](=O)[O-])C2=O)c1 | 28.5% (inactive) |  |
| CCCCNC(C(=O)Nc1ccc([N+](=O)[O-])cc1Br)c1ccccc1 (stereo not given) | 1.47% (inactive) |  |
| COc1ccc(C(=O)N2CCC(C(=O)Nc3ccc4c(c3)OCO4)CC2)cc1 | -4.42% (inactive) |  |
| O=C(NCc1ccc(F)cc1)C(=O)NCC1OCCN1S(=O)(=O)c1cc(F)ccc1F (stereo not given) | 6.59% (inactive) |  |
| Cc1ccc([N+](=O)[O-])cc1NC(=O)C(C)NS(=O)(=O)c1ccc(F)cc1 (stereo not given) | 2.19% (inactive) |  |
| COc1ccc(NC(=O)CCCc2nc3ccccc3c(=O)[nH]2)cc1Cl | 6.22% (inactive) |  |
| COC(=O)CCC(=O)OC1(C)C(=O)C2=CN(CCc3c[nH]c4ccccc34)C(c3ccc(OC)cc3)=CC2=C(Br)C1=O (stereo not given) | -2.45% (inactive) |  |
| COC(=O)CCC(=O)OC1(C)C(=O)C=C2C=C(C3CC3)N(Cc3ccc(OC)cc3)C=C2C1=O (stereo not given) | 17.3% (inactive) |  |
| COC(=O)CCC(=O)OC1(C)C(=O)C2=CN(Cc3ccc(OC)cc3)C(c3ccc(OC)cc3)=CC2=C(Br)C1=O (stereo not given) | 17.2% (inactive) |  |

| SMILES | inhibition | inhibition [1] |
| --- | --- | --- |
| COC(=O)CCC(=O)OC1(C)C(=O)C=C2C=C(C3CC3)N(CC3CC3)C=C2C1=O (stereo not given) | 9.84% (inactive) |  |
| CCN(CC)CCCN1C=C2C(=O)C(C)(OC(=O)CCC(=O)OC)C(=O)C(Br)=C2C=C1c1ccc(OC)cc1 (stereo not given) | 8.8% (inactive) |  |
| COC(=O)CCC(=O)OC1(C)C(=O)C=C2C=C(C3CC3)N(C3CCCCC3)C=C2C1=O (stereo not given) | 12.7% (inactive) |  |
| COC(=O)CCC(=O)OC1(C)C(=O)C=C2C=C(C3CC3)N(CCCOC(C)C)C=C2C1=O (stereo not given) | 7.22% (inactive) |  |
| COC(=O)CCC(=O)OC1(C)C(=O)C=C2C=C(C3CC3)N(C3CCCC3)C=C2C1=O (stereo not given) | 12.8% (inactive) |  |
| N#Cc1ccc(CN2CCN(C(=O)CCNS(=O)(=O)c3ccc(F)c(F)c3)CC2)cc1 | -7.08% (inactive) |  |
| O=C(CSc1ccc2c(c1)OCCO2)NCC1CCCO1 (stereo not given) | -10.5% (inactive) |  |
| O=c1c(-c2ccccc2)c(O)c2c(n1-c1ccccc1)CCCC2 | -3.21% (inactive) |  |
| O=C(O)c1ccc(-c2ccco2)n1Cc1ccccc1 | 4.75% (inactive) |  |
| O=C(CN1CCN(Cc2ccc(F)cc2)CC1)Nc1ccccc1F | 1.36% (inactive) |  |
| CCN(C(=O)CSc1nc2ccccc2c(=O)n1CCOC)C1CCS(=O)(=O)C1 (stereo not given) | 1.48% (inactive) |  |
| COc1ccc(NC(=O)c2cccc3c2C(=O)c2ccc(-c4ccc(F)cc4OCc4ccccc4)cc2S3(=O)=O)cc1 | -0.7% (inactive) |  |
| O=C1c2ccc(-c3ccc(F)cc3OCc3ccccc3)cc2S(=O)(=O)c2cccc(C(=O)N3CCCC3)c21 | 8% (inactive) |  |
| CC(C)c1cccc(-c2ccc3c(c2)S(=O)(=O)c2cccc(C(=O)NCc4ccccc4)c2C3=O)c1 | -6.42% (inactive) |  |
| CC(C)c1cccc(-c2ccc3c(c2)S(=O)(=O)c2cccc(C(=O)NC4CCCC4)c2C3=O)c1 | -4.92% (inactive) |  |
| O=C(OCCN1CCCCC1)c1ccccc1Cl | 7.44% (inactive) |  |
| CN(CC(=O)Nc1cccc(F)c1)CC(=O)N1CCCCC1 | 6.98% (inactive) |  |
| COc1ccc(CN2CC(C(=O)NCCC(C)C)CC2=O)cc1 (stereo not given) | 6.67% (inactive) |  |
| CC(C)(C)C(=O)NCCCc1ccccc1 | -0.68% (inactive) |  |
| CCOc1cc(/C=C2/NC(=O)NC2=O)cc([N+](=O)[O-])c1O | 22.9% (inactive) |  |
| COc1cc(/C=C2/C(=O)NN(c3cccc(F)c3)C2=O)ccc1OC(=O)c1ccco1 | 23% (inactive) |  |
| COc1cc(/C=C2\C(=N)N3N=C(S(C)(=O)=O)SC3=NC2=O)ccc1OC(=O)c1ccco1 | -59.7% (inactive) |  |

| SMILES | inhibition | inhibition [1] |
| --- | --- | --- |
| COc1cc(/C=C2\C(=O)NN(c3ccccc3)C2=O)cc([N+](=O)[O-])c1O | 26.6% (inactive) |  |
| COc1cc(/C=C2\C(=O)NN(c3ccc(C)cc3)C2=O)cc([N+](=O)[O-])c1O | 17.9% (inactive) |  |
| CCOc1cc(/C=C2/C(=O)N(c3ccccc3)N=C2C)ccc1OC(=O)c1ccco1 | 19.1% (inactive) |  |
| COc1cc(/C=C2/C(=O)NN(c3ccc(Cl)cc3)C2=O)ccc1OC(=O)c1ccco1 | 15.2% (inactive) |  |
| CCOc1cc(/C=C2\NC(=O)NC2=O)cc([N+](=O)[O-])c1O | 71.9% (inactive) |  |
| Cc1cc(C)c(NC(=O)c2ccc3c(c2)NC(=O)C(C)S3)c(C)c1 (stereo not given) | -0.76% (inactive) |  |
| O=S(=O)(NCCc1ccc(F)cc1)c1ccc(F)cc1Br | -1.99% (inactive) | -0.92% |
| CCCCCC(=O)NNC1=NCC(Cc2cccc(Cl)c2)S1 (stereo not given) | -9.62% (inactive) |  |
| CCN(Cc1cnn(C)c1)Cc1nc(Cc2ccccc2Cl)no1 | -2.18% (inactive) |  |
| CCCCN1C(=O)/C(=C2\SC(N3CCCCC3)=NC2=O)c2ccccc21 | 1.1% (inactive) |  |
| O=C(NCc1ccccc1)c1cccc(S(=O)(=O)N2CCCCC2)c1 | -8.7% (inactive) |  |
| COc1ccc(OC)c(/C=N/NC(=O)c2ccncc2)c1 | -7.07% (inactive) |  |
| CCc1ccccc1N(CC(=O)OC)S(C)(=O)=O | 3.12% (inactive) |  |
| Cc1cc(O)ccc1C1(c2ccc(O)cc2C)OC(=O)c2ccccc21 | -9.01% (inactive) |  |
| O=C1OC(c2ccccc2)(c2ccccc2)c2ccccc21 | -6.99% (inactive) |  |
| O=C1OC2(c3ccccc31)c1ccccc1-c1ccccc12 | 8.53% (inactive) |  |
| O=C1OC(c2ccccc2)(c2ccc(O)cc2)c2ccccc21 (stereo not given) | 0.78% (inactive) |  |
| CC1CCCN(C(=O)c2nn(C)c3c2CS(=O)(=O)c2ccccc2-3)C1 (stereo not given) | -6.35% (inactive) |  |
| COc1ccc(/C=C/C(=O)NC(C)(C)C)cc1S(=O)(=O)N1CCOCC1 | 3.24% (inactive) |  |
| O=C(Nc1ccc2oc(=O)ccc2c1)c1cc([N+](=O)[O-])ccc1N1CCOCC1 | -4.64% (inactive) |  |
| Cc1ccc(OC(C)C(=O)N2CC(=O)Nc3ccccc32)cc1 (stereo not given) | 1.78% (inactive) |  |
| C[C@@H]1CN([C@@H](C)CO)C(=O)Cc2cc(NC(=O)Nc3ccc(F)cc3)ccc2O[C@@H]1CN(C)Cc1ccc(Cl)c(Cl)c1 | -10.3% (inactive) |  |
